{"source": "paper PMC5540273", "about": "(PLoS ONE, 2017);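 further: KINOMEscan kinase panel screen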"}
{"test_system": "TRKB", "settings": "concentration: 1 μM,replicates: in singlicate; n = 1", "units": {"%Inh": "%"}}
{"smiles": "CS(=O)(=O)Nc1ccc(-c2ccnc3[nH]ccc23)cc1", "note": "[GSK993273]", "%Inh": 48}
{"smiles": "O=C(NCC1CC1)c1ccc(-c2cc(C(=O)NC3CC3)ccc2F)cc1", "note": "[GW810445]", "%Inh": 0}
{"smiles": "Cc1cccc2c(-c3ccncc3)c(-c3ccc(F)cc3)nn12.Cl", "note": "[GW461487]", "%Inh": 0}
{"smiles": "Cn1ccc2ncnc(Oc3ccc(NC(=O)Nc4cnn(C(C)(C)C)c4)c(Cl)c3)c21", "%Inh": 56}
{"smiles": "Cn1cc(-c2cccc3c(N)c(C(N)=O)nnc23)cn1", "%Inh": 0}
{"smiles": "C[C@@H]1CCN(C(=O)N2CCCC2)C[C@@H]1N(C)c1ncnc2[nH]ccc12", "%Inh": 55}
{"smiles": "Cl.Nc1n[nH]c2cc(-c3ccccn3)ccc12", "note": "[GSK2189892]", "%Inh": 0}
{"smiles": "Cl.c1ccc(Oc2ccc(Nc3ccnc4cc(-c5ccc(CN6CCNCC6)o5)ccc34)cc2)nc1", "note": "[GW567142]", "%Inh": 0}
{"smiles": "CCNCC(Cc1ccccc1)NC(=O)c1cc(Br)c(-c2ccnc3[nH]ccc23)s1.Cl.Cl", "note": "(centres unmarked) [GSK1383280]", "%Inh": 77}
{"smiles": "Cc1ccc(Nc2ccnc(Nc3ccc4c(c3)CS(=O)(=O)C4)n2)cc1O.Cl", "note": "[GW579362]", "%Inh": 91.7}
{"smiles": "COc1cccc(C2=C(Nc3cccc(Cl)c3)C(=O)NC2=O)c1", "note": "[SB-341556]", "%Inh": 36}
{"smiles": "CCN1CCN(CCCC(=O)Nc2n[nH]c3nc(-c4ccc(O)cc4)c(Br)cc23)CC1", "note": "[SB-731579]", "%Inh": 2}
{"smiles": "CSc1nccc(-c2c(-c3ccc(F)cc3)ncn2CCCN2CCOCC2)n1.Cl", "note": "[SB-217146]", "%Inh": 0}
{"smiles": "COc1cc2nccc(Nc3ccc(Oc4ccccc4)cc3)c2cc1OC.Cl", "note": "[GI261656]", "%Inh": 6}
{"smiles": "CS(=O)c1ccc(-c2coc3ccc(-c4n[nH]c(=O)o4)cc23)cc1", "note": "(centres unmarked)", "%Inh": 0}
{"smiles": "Cn1ccc2ncnc(Oc3ccc(NC(=O)Nc4ccnc(C(F)(F)F)c4)c(Cl)c3)c21", "%Inh": 0}
{"smiles": "CN1CCN(CCCNc2nccc(-c3c(-c4ccc(F)cc4)nn4cc(C(N)=O)ccc34)n2)CC1", "note": "[GW622475]", "%Inh": 10}
{"smiles": "O=C(NOCC1CC1)c1cc(Br)c(F)c(F)c1Nc1ccc(I)cc1Cl", "%Inh": 20}
{"smiles": "COc1cccc(CNC(=O)NC2CCN(c3ccnc(Nc4cc(OC)c(OC)c(OC)c4)n3)C2)c1", "note": "(centres unmarked) [GSK1379765]", "%Inh": 7}
{"smiles": "COc1cc(Nc2nccc(N3CCC(NC(=O)c4cccc(C#N)c4)C3)n2)cc(OC)c1OC", "note": "(centres unmarked) [GSK1379751]", "%Inh": 53}
{"smiles": "COC(=O)c1cccc(NC(=O)NC2CCN(c3ccnc(NCc4ccc(F)cc4)n3)CC2)c1", "note": "[GSK1379860]", "%Inh": 12}
{"smiles": "Cn1ccc2ncnc(Oc3ccc(NC(=O)Nc4cc(C(C)(C)C)on4)c(Cl)c3)c21", "%Inh": 96.4}
{"smiles": "O=C1NCCc2[nH]c(-c3ccncc3)cc21", "%Inh": 19}
{"smiles": "Nc1nccc(-c2ccc3c(N)n[nH]c3c2)n1", "note": "[GSK1034945]", "%Inh": 0}
{"smiles": "CC(=O)Nc1ccc(-c2cc3ncnc(SCC(=O)O)c3s2)cc1", "%Inh": 0}
{"smiles": "NC(=O)c1ccc(-c2cc3ncnc(SCC(=O)O)c3s2)cc1", "%Inh": 35}
{"smiles": "Cc1cccc(-c2nc(Nc3ccncc3)c3sccc3n2)n1", "note": "[GW869641]", "%Inh": 6}
{"smiles": "Cn1ccc2ncnc(Oc3ccc(NC(=O)Nc4cncc(C(F)(F)F)c4)c(Cl)c3)c21", "%Inh": 55}
{"smiles": "OCCn1cc(-c2cnc3nnn(Cc4ccc5ncccc5c4)c3n2)cn1", "%Inh": 0}
{"smiles": "C[C@@H]1CNc2c(sc3ccc4nc(-c5ccc(O)cc5)ccc4c23)C(=O)N1", "%Inh": 0}
{"smiles": "FC(F)(F)c1cc(Br)cc(Nc2nccc(-c3cnn4ncccc34)n2)c1", "note": "[GW810578]", "%Inh": 0}
{"smiles": "NC(=O)Nc1sc(-c2ccc(F)cc2)cc1C(N)=O", "note": "[GW789449]", "%Inh": 89}
{"smiles": "c1ccc(Oc2ccc(Nc3ccnc4ccc(-c5ccccn5)cc34)cc2)cc1", "note": "[GW407034]", "%Inh": 15}
{"smiles": "CCn1c(-c2nonc2N)nc2cncc(CNC3CCNCC3)c21.Cl", "note": "[SB-747651]", "%Inh": 43}
{"smiles": "CN(c1ccccc1CNc1nc(Nc2ccc3c(c2)CC(=O)N3)ncc1C(F)(F)F)S(C)(=O)=O", "%Inh": 94.7}
{"smiles": "Cc1ccc(C(=O)Nc2ccc(Oc3ccc4nc(NC(=O)C5CC5)cn4c3)c(F)c2)c(=O)n1-c1ccccc1", "%Inh": 99.9}
{"smiles": "C[C@@H](Oc1cc(-n2cnc3ccc(-c4ccncc4)cc32)sc1C(N)=O)c1ccccc1Cl", "note": "[GSK483724]", "%Inh": 7}
{"test_system": "T1, TRKC", "T1 construct": "gene NTRK3", "settings": "concentration: 1 μM,replicates: in singlicate; n = 1", "units": {"%Inh": "%"}}
{"smiles": "CS(=O)(=O)Nc1ccc(-c2ccnc3[nH]ccc23)cc1", "note": "[GSK993273]", "%Inh": 39}
{"smiles": "O=C(NCC1CC1)c1ccc(-c2cc(C(=O)NC3CC3)ccc2F)cc1", "note": "[GW810445]", "%Inh": 0}
{"smiles": "Cc1cccc2c(-c3ccncc3)c(-c3ccc(F)cc3)nn12.Cl", "note": "[GW461487]", "%Inh": 0}
{"smiles": "Cn1ccc2ncnc(Oc3ccc(NC(=O)Nc4cnn(C(C)(C)C)c4)c(Cl)c3)c21", "%Inh": 82}
{"smiles": "Cn1cc(-c2cccc3c(N)c(C(N)=O)nnc23)cn1", "%Inh": 0}
{"smiles": "C[C@@H]1CCN(C(=O)N2CCCC2)C[C@@H]1N(C)c1ncnc2[nH]ccc12", "%Inh": 26}
{"smiles": "Cl.Nc1n[nH]c2cc(-c3ccccn3)ccc12", "note": "[GSK2189892]", "%Inh": 0}
{"smiles": "Cl.c1ccc(Oc2ccc(Nc3ccnc4cc(-c5ccc(CN6CCNCC6)o5)ccc34)cc2)nc1", "note": "[GW567142]", "%Inh": 15}
{"smiles": "CCNCC(Cc1ccccc1)NC(=O)c1cc(Br)c(-c2ccnc3[nH]ccc23)s1.Cl.Cl", "note": "(centres unmarked) [GSK1383280]", "%Inh": 50}
{"smiles": "Cc1ccc(Nc2ccnc(Nc3ccc4c(c3)CS(=O)(=O)C4)n2)cc1O.Cl", "note": "[GW579362]", "%Inh": 78}
{"smiles": "COc1cccc(C2=C(Nc3cccc(Cl)c3)C(=O)NC2=O)c1", "note": "[SB-341556]", "%Inh": 19}
{"smiles": "CCN1CCN(CCCC(=O)Nc2n[nH]c3nc(-c4ccc(O)cc4)c(Br)cc23)CC1", "note": "[SB-731579]", "%Inh": 0}
{"smiles": "CSc1nccc(-c2c(-c3ccc(F)cc3)ncn2CCCN2CCOCC2)n1.Cl", "note": "[SB-217146]", "%Inh": 0}
{"smiles": "COc1cc2nccc(Nc3ccc(Oc4ccccc4)cc3)c2cc1OC.Cl", "note": "[GI261656]", "%Inh": 6}
{"smiles": "CS(=O)c1ccc(-c2coc3ccc(-c4n[nH]c(=O)o4)cc23)cc1", "note": "(centres unmarked)", "%Inh": 39}
{"smiles": "Cn1ccc2ncnc(Oc3ccc(NC(=O)Nc4ccnc(C(F)(F)F)c4)c(Cl)c3)c21", "%Inh": 27}
{"smiles": "CN1CCN(CCCNc2nccc(-c3c(-c4ccc(F)cc4)nn4cc(C(N)=O)ccc34)n2)CC1", "note": "[GW622475]", "%Inh": 6}
{"smiles": "O=C(NOCC1CC1)c1cc(Br)c(F)c(F)c1Nc1ccc(I)cc1Cl", "%Inh": 0}
{"smiles": "COc1cccc(CNC(=O)NC2CCN(c3ccnc(Nc4cc(OC)c(OC)c(OC)c4)n3)C2)c1", "note": "(centres unmarked) [GSK1379765]", "%Inh": 55}
{"smiles": "COc1cc(Nc2nccc(N3CCC(NC(=O)c4cccc(C#N)c4)C3)n2)cc(OC)c1OC", "note": "(centres unmarked) [GSK1379751]", "%Inh": 64}
{"smiles": "COC(=O)c1cccc(NC(=O)NC2CCN(c3ccnc(NCc4ccc(F)cc4)n3)CC2)c1", "note": "[GSK1379860]", "%Inh": 24}
{"smiles": "Cn1ccc2ncnc(Oc3ccc(NC(=O)Nc4cc(C(C)(C)C)on4)c(Cl)c3)c21", "%Inh": 99.1}
{"smiles": "O=C1NCCc2[nH]c(-c3ccncc3)cc21", "%Inh": 14}
{"smiles": "Nc1nccc(-c2ccc3c(N)n[nH]c3c2)n1", "note": "[GSK1034945]", "%Inh": 0}
{"smiles": "CC(=O)Nc1ccc(-c2cc3ncnc(SCC(=O)O)c3s2)cc1", "%Inh": 0}
{"smiles": "NC(=O)c1ccc(-c2cc3ncnc(SCC(=O)O)c3s2)cc1", "%Inh": 0}
{"smiles": "Cc1cccc(-c2nc(Nc3ccncc3)c3sccc3n2)n1", "note": "[GW869641]", "%Inh": 5}
{"smiles": "Cn1ccc2ncnc(Oc3ccc(NC(=O)Nc4cncc(C(F)(F)F)c4)c(Cl)c3)c21", "%Inh": 88}
{"smiles": "OCCn1cc(-c2cnc3nnn(Cc4ccc5ncccc5c4)c3n2)cn1", "%Inh": 0}
{"smiles": "C[C@@H]1CNc2c(sc3ccc4nc(-c5ccc(O)cc5)ccc4c23)C(=O)N1", "%Inh": 0}
{"smiles": "FC(F)(F)c1cc(Br)cc(Nc2nccc(-c3cnn4ncccc34)n2)c1", "note": "[GW810578]", "%Inh": 1}
{"smiles": "NC(=O)Nc1sc(-c2ccc(F)cc2)cc1C(N)=O", "note": "[GW789449]", "%Inh": 67}
{"smiles": "c1ccc(Oc2ccc(Nc3ccnc4ccc(-c5ccccn5)cc34)cc2)cc1", "note": "[GW407034]", "%Inh": 9}
{"smiles": "CCn1c(-c2nonc2N)nc2cncc(CNC3CCNCC3)c21.Cl", "note": "[SB-747651]", "%Inh": 24}
{"smiles": "CN(c1ccccc1CNc1nc(Nc2ccc3c(c2)CC(=O)N3)ncc1C(F)(F)F)S(C)(=O)=O", "%Inh": 89}
{"smiles": "Cc1ccc(C(=O)Nc2ccc(Oc3ccc4nc(NC(=O)C5CC5)cn4c3)c(F)c2)c(=O)n1-c1ccccc1", "%Inh": 99}
{"smiles": "C[C@@H](Oc1cc(-n2cnc3ccc(-c4ccncc4)cc32)sc1C(N)=O)c1ccccc1Cl", "note": "[GSK483724]", "%Inh": 18}
